The results in this text go back to PubChem BioAssay (Tox21).

The nature of test [1]: qHTS assay for small molecule agonists of the p53 signaling pathway (AID 651631; calls by dose curve; further: nearly all actives have a fitted effect of over 15% in size). In a few lines: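 Agonist mode screen using a stably integrated beta-lactamase gene under p53 response elements in HCT-116 cells. Compound exposure lasts 16 h at 37 °C; fluorescence intensity is measured following 2 h FRET substrate loading.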
A general note: Quantitative high-throughput screening tests each substance at several concentrations.

Test [2] can be described thus: qHTS assay for small molecules that induce genotoxicity in human embryonic kidney cells expressing luciferase-tagged ATAD5 (AID 651632). Further: nearly all actives have a fitted effect of over 15% in size. In a few lines:
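Genotoxicity read-out via ATAD5-luciferase: HEK293T cells, 16 hr compound incubation at 37C, Amplite detection.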

The nature of test [3]: qHTS assay for small molecules that induce genotoxicity in human embryonic kidney cells expressing luciferase-tagged ATAD5 - cell viability (AID 651634; calls by dose curve; further: nearly all actives have a fitted effect of over 25% in size). In a few lines:
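Live-cell protease activity (CellTiter-Fluor, fluorescence) indicates viability. HEK293T cells with luciferase-tagged ATAD5; 15.5 hr compound treatment at 37C.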

A short description of test [4]: qHTS assay for small molecule disruptors of the mitochondrial membrane potential (AID 720635). Further: potency means the concentration at half of the fitted maximal effect. In a few lines: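 Mitochondrial membrane potential tracked with Mito-MPS dye, red aggregates (ex 540/em 590 nm) against green monomers (ex 490/em 535 nm). Compound treatment 1 hr at 37C, dye 30 min in HepG2.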
Test [5] in a line: qHTS assay to test for compound auto fluorescence at 590 nm (red) in HepG2 cells (AID 720674). In a few lines: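 We screened compounds on adherent HepG2 cells, incubating them for an hour at 37 C in 5% CO2 before reading emission at 590 nm under 540 nm excitation; values reflect equivalence to Rose Bengal sodium fluorescence.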
The nature of test [6]: qHTS assay to test for compound auto fluorescence at 535 nm (green) in HepG2 cells (AID 720675).
A short description of test [7]: qHTS assay to test for compound auto fluorescence at 460 nm (blue) in HEK293 cells (AID 720678). In a few lines: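 Measured: blue fluorescence (Ex 405/Em 460 nm) of compound-treated HEK293 cells, incubated overnight at 37C with 5% CO2 and scaled to triamterene equivalents.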
Test [8] is described as follows: qHTS assay to test for compound auto fluorescence at 590 nm (red) in HEK293 cells (AID 720679). In a few lines: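 Using HEK293 cells at 2,000 per well, the screen added 23 nL of each compound after cell attachment and incubated overnight (37C, 5% CO2). The plate reader then captured red-label fluorescence, Ex/Em 540/590nm.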
A short description of test [9]: qHTS assay for small molecule disruptors of the mitochondrial membrane potential - cell viability (AID 720634; calls by dose curve;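 further: human HepG2 liver cancer cells; series mostly up to about 83 µM; nearly all actives have a fitted effect of over 20% in size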). In a few lines:
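Human hepatoma HepG2 cells were treated for 1 hr with test chemicals, then given m-MPI dye and CellTiter-Glo. Cell viability reflects luminescence proportional to cellular ATP.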

The nature of test [10]: qHTS assay for small molecule agonists of the p53 signaling pathway - cell viability (AID 651633; calls by dose curve;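 further: p53RE-bla HCT reporter cells with a stable beta-lactamase p53 reporter; series mostly up to about 83 µM; nearly all actives have a fitted effect of over 30% in size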). In a few lines:
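Viability counter-read: CellTiter-Glo luminescence (30 min, room temperature) in the same p53RE-bla plates. These plates had been exposed to compounds for 16 h at 37 C.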

A number with no mark means an inactive call. Results filed as inconclusive are left out. Active and inactive are the calls of the source. Unless noted, the call rests on the fitted dose curve; in most records, active means well fitted curve in the direction sought with a large enough effect in the repeat runs; inconclusive means weak or mixed curves; inactive means no such curve, though single readings can be large; an effect the other way counts as inactive or inconclusive.
On the % scale 0 is the no-effect control and ±100 the full control effect.

On to `Nc1c2c(nc3ccccc13)CCCC2O` (centres undefined), for which the molecule was classed as inactive in test [1], in [5], in test [6], in [7] and in test [8]. The Potency result in test [2], in [3] and in test [4] was “inactive” each time.
With `COc1cc(C(=O)N2CCCCCCC2)cc(OC)c1OC`, the molecule was called inactive in test [1], in [5], in test [6], in test [7] and in test [8]. Further, the Potency result in test [2], in [3] and in test [9] was “inactive” each time.
In the case of `CCOC(=O)C(=O)OCC`, the outcome in [1], in test [5], in [6] and in test [7] was inactive. The Potency result in [2], in [3], in test [9] and in test [4] was “inactive” throughout.
For the molecule `N[C@@H](C(=O)N[C@@H]1C(=O)N2C(C(=O)O)=C(Cl)CS[C@H]12)c1ccccc1`, the call in test [1], in test [5], in test [6], in [7] and in test [8] was inactive. Moreover, the Potency entry in test [2], in [3] and in test [9] was “inactive” each time.
On to `O=c1n(CCO)c(=O)n(CCO)c(=O)n1CCO`, for which the molecule was called inactive in test [1], in [10], in [5], in test [6] and in test [7]. The Potency result in test [3], in test [9] and in test [4] was “inactive” throughout.
On to `CCCCCCCCCCCCCC=O`, for which the activation in test [1] is -3.36% [at 8.3 µM]; in test [2] it was 2.51% [at 8.08 µM]. Further, in test [9], the activity change, negative = cytotoxicity was 12.2% [at 8.08 µM]. Moreover, the ratio activity, negative = MMP loss in test [4] is 25.8% [at 8.08 µM]. Moreover, the fluorescence, relative to Rose Bengal in test [5] was 0.0167% [at 3.72 µM]. For the same molecule, the fluorescence, % of fluorescein control in test [6] was 0.0875% [at 3.72 µM]. In addition, the fluorescence, % of triamterene in test [7] was -0.166% [at 3.72 µM]. In addition, the fluorescence, % of fluorescent control in test [8] was -0.804% [at 3.72 µM].
On to `C=C[Si](OC(=C)C)(OC(=C)C)OC(=C)C`, for which the result in [1], in test [10], in test [5], in test [6], in test [7] and in [8] was inactive. In addition, the Potency result in test [2] and in test [9] was “inactive” in each case.
With `C=CCCCCCCCCC=O`, the molecule was called inactive in [1], in [10], in [5], in [6] and in [7]. The Potency entry in test [3] and in test [9] was “inactive” in each case.
Consider `Nc1cc(=O)[nH]c(N)n1`, for which the call in test [1], in test [5], in [6] and in test [7] was inactive. Moreover, the Potency result in [2], in test [3], in [9] and in test [4] was “inactive” each time.
Turning to `C[C@](N)(Cc1ccc(O)cc1)C(=O)O`, the result in test [1], in [5], in [6], in test [7] and in [8] was inactive. For the same molecule, the Potency result in test [2], in test [3], in test [9] and in test [4] was “inactive” each time.
Regarding `CCC(=O)OC(C)c1ccccc1` (centres undefined), the call in [1], in test [5], in test [6] and in test [7] was inactive. For the same molecule, the Potency result in test [2] and in test [9] was “inactive” each time.
As for `CO[Si](CCCOCC1CO1)(OC)OC` (centres undefined), the molecule was called inactive in test [1], in test [10], in [5], in test [6], in test [7] and in test [8]. Further, the Potency entry in test [3], in [9] and in [4] was “inactive” throughout.
Take `CCCN(CCC)CCc1cccc2c1CC(=O)N2`: the molecule was called inactive in [1], in [5], in test [6], in test [7] and in [8]. For the same molecule, the Potency entry in test [2], in test [3], in test [9] and in test [4] was “inactive” in each case.
With `CCSC(=O)N(CC(C)C)CC(C)C`, the outcome in test [1], in test [10], in test [5], in [6], in test [7] and in [8] was inactive. For the same molecule, the Potency entry in test [3], in test [9] and in test [4] was “inactive” each time.
Turning to `CN(C(=O)c1c(O)c2ccccc2n(C)c1=O)c1ccccc1`, the molecule was called inactive in test [1], in test [5], in test [6], in test [7] and in test [8]. Further, the Potency result in test [2], in [3] and in test [4] was “inactive” each time.
Turning to `O=c1[nH]c(=O)n([C@H]2C[C@H](O)[C@@H](CO)O2)cc1I`, the molecule was classed as inactive in [1], in test [10], in test [5], in test [6], in [7] and in test [8]. Also, the Potency result in [3], in test [9] and in test [4] was “inactive” in each case.
With `COc1c(N2C[C@@H]3CCCN[C@@H]3C2)c(F)cc2c(=O)c(C(=O)O)cn(C3CC3)c12`, the outcome in [1], in test [5], in test [6] and in [7] was inactive. Also, the Potency result in test [2], in test [3] and in [9] was “inactive” throughout.
As for `OCCOc1ccc(OCCO)cc1`, the outcome in test [1], in test [10], in test [5], in test [6] and in test [7] was inactive. Moreover, the Potency entry in test [3] and in test [9] was “inactive” each time. Further, the Potency in [4] is 1560 nM (active).
On to `N[C@H]1CN(c2c(F)cc3c(=O)c(C(=O)O)cn(C4C[C@H]4F)c3c2Cl)CC12CC2` (some centres undefined), for which the molecule was classed as inactive in test [1], in test [5], in [6], in test [7] and in test [8]. The Potency entry in test [2], in test [9] and in test [4] was “inactive” in each case.
For `OC(CCN1CCCCC1)(c1ccccc1)C1CC2C=CC1C2` (centres undefined), the call in [1], in [10], in test [5], in [6], in test [7] and in test [8] was inactive. In addition, the Potency entry in test [2] was “inactive”.
For `CC1(C)CO[C@@H](CC(=O)O)CN1`, the molecule was classed as inactive in test [1], in [10], in test [5], in test [6], in test [7] and in test [8]. Besides, the Potency result in test [2] is “inactive”.
In the case of `C[N+](C)(C)CCCCCC[N+](C)(C)C`, the call in test [1], in [5], in test [6], in test [7] and in [8] was inactive. In addition, the Potency entry in test [2] and in test [3] was “inactive” each time.
Consider `COCCc1ccc(OCC(O)CNC(C)C)cc1` (centres undefined), for which the molecule was called inactive in [1], in test [5], in [6], in test [7] and in test [8]. In addition, the Potency entry in test [2], in test [3], in test [9] and in [4] was “inactive” throughout.
Take `CC(C)(O)C#CC(C)(C)O`: the result in test [1], in [5], in [6], in test [7] and in [8] was inactive. In addition, the Potency entry in test [2], in test [3] and in test [4] was “inactive” throughout.
In the case of `O=C(O)Cc1ccc(CCNS(=O)(=O)c2ccc(Cl)cc2)cc1`, the molecule was called inactive in test [1], in test [10], in [5], in [6] and in test [7]. Moreover, the Potency result in test [3] and in test [9] was “inactive” each time.
As for `C=C(C)C(=O)OCCCCCCCC(C)C`, the molecule was called inactive in [1], in [5], in test [6], in test [7] and in test [8]. Further, the Potency entry in test [2] and in test [3] was “inactive” throughout.
Take `N=C(N)c1ccc(OCCCOc2ccc(C(=N)N)cc2)cc1`: the molecule was classed as inactive in test [1], in test [5], in test [6], in test [7] and in [8]. For the same molecule, the Potency result in [2], in test [9] and in test [4] was “inactive” throughout.
`CCCCC/C=C\CCC=O`: the molecule was classed as inactive in [1], in [10], in test [5], in [6] and in test [7]. Besides, in [2], the Potency entry is “inactive”.
`CN(C)CCCSc1ccccc1NC(=O)/C=C/c1ccccc1`: the outcome in [1], in test [5], in [6], in [7] and in test [8] was inactive. For the same molecule, the Potency entry in test [2], in test [3] and in test [4] was “inactive” in each case.
As for `O=C(O)CCCc1ccccc1`, the molecule was called inactive in [1], in test [10], in [5], in test [6], in test [7] and in [8]. Besides, the Potency entry in test [3], in [9] and in test [4] was “inactive” in each case.
`CCOC(=O)[C@H](CCc1ccccc1)N[C@@H](C)C(=O)N1[C@H](C(=O)O)C[C@@H]2CCC[C@@H]21`: the outcome in test [1], in [10], in test [5], in [6], in [7] and in [8] was inactive. Further, the Potency entry in test [3] and in test [9] was “inactive” each time.
